# Source: PubChem BioAssay AID2546 (National Center for Advancing Translational Sciences (NCATS), 2010)
# Screen size: about 310,000 compounds; about 11,000 (3.5%) were called active. Inconclusive results (about 8%) are left out. The entries come from a sample that favours actives as a whole. A call without a number means that no potency is given here. A number with no mark means an inactive call. Calls come from the whole dose curve; as a rule, active = well fitted inhibition curve with a large enough effect; inconclusive = small, poorly fitted or top-dose-only effect, or effect the other way; inactive = flat fitted curve, though single readings scatter.
# Test: VP16 counterscreen qHTS for inhibitors of ROR gamma transcriptional activity;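 note: Gal4-VP16 expression switched on by copper sulfate through the metallothionein promoter; nearly all actives have a fitted effect of over 50% in size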
# Conditions: Drosophila S2 Gal4-VP16 UAS-luciferase, luminescence, 20 h; series mostly up to 53.6 µM
# Potency is the fitted concentration of half-maximal effect.
SMILES,Potency,"activity, negative = inhibition"
CC(C)[C@H](NC(=O)N1CCn2c1nc1ccccc12)C(=O)NCc1ccc2c(c1)OCO2,inactive,
COCCNC(=O)COc1ccc(N(C)S(=O)(=O)c2ccc3ccccc3c2)cc1,inactive,
COc1ccc(CSc2nnnn2-c2ccc(O)cc2)cc1F,inactive,
CN1/C(=C\C(=O)c2cccnc2Cl)C(C)(C)c2ccccc21,inactive,
O=C(CCC1CCCN(C(=O)c2ccc(F)c(F)c2)C1)N1CCN(c2ccccn2)CC1 (stereo not given),inactive,
COc1ccc(C(=O)Nc2cccnc2)cc1C(=O)Nc1cccnc1,inactive,
CC(C)(C)SCCSC1=CC(=O)CC(c2ccccc2)C1 (stereo not given),inactive,
COc1ccc(OC)c(C(C)NC(=S)Nc2ccc(S(=O)(=O)Nc3ncccn3)cc2)c1 (stereo not given),inactive,
CN(C)/N=C/c1cn(-c2ccccc2)nc1-c1cccnc1,inactive,
CSc1nc2ccc(S(=O)(=O)N3CCc4ccccc43)cc2s1,inactive,
COc1cc(C(=O)NCc2nnc(SCC(=O)c3ccc(Cl)cc3)o2)cc(OC)c1OC,inactive,
O=C(/C=C/Sc1ncn[nH]1)c1ccc(Cl)cc1,4.47 µM (active),
CCCCNC(=O)CCn1c(=S)[nH]c2cc3c(cc2c1=O)OCO3,inactive,
CCOC(=O)c1c(-c2ccc(-c3ccccc3)cc2)csc1NC(=O)CCC(=O)O,inactive,
O=C(CNC(=O)c1ccc(Br)o1)NCC1CCCO1 (stereo not given),inactive,
O=C(O)CCC(=O)NCc1ccc2[nH]c3c(c2c1)CCCC3,inactive,
COc1ccc(NC(=O)/C(Cl)=C(/Cl)S(=O)Cc2ccc(C)cc2)cn1 (stereo not given),inactive,
Cc1ccccc1N1CCN(C2CCCN(C(=O)c3cn4c(C)cccc4n3)C2)CC1 (stereo not given),inactive,
Cc1cccc(NC(=S)NCCc2ccc(Cl)cc2)c1C,7.08 µM (active),
COc1ccc(C(C(=O)NC2CCCCC2)N(C(=O)c2snc(C(N)=O)c2N)c2ccccc2OC)cc1 (stereo not given),inactive,
CCN(CC)c1ccc(/C=N/Nc2nc(C)cc(=O)[nH]2)cc1,inactive,
CCOc1ccccc1N1CCN(C(=S)Nc2ccc(S(N)(=O)=O)cc2)CC1,inactive,
CCCNC(=O)c1cnc(-c2ccccc2)nc1-c1ccccc1,inactive,
Cc1cc(C)c(SCCc2ccncc2)c(C)c1,11.2 µM (active),
CN(Cc1ccccc1)C(=O)CCc1ccccc1,inactive,
CCCc1cc(C(=O)Nc2ccc(Cl)cn2)cs1,inactive,
COc1cc([C@H](Cc2ccccc2)NC(C)=O)oc(=O)c1,11.2 µM (active),

SMILES,Potency,"activity, negative = inhibition"
Cc1ccc2occ(/C=N/NC(=O)c3ccccc3C)c(=O)c2c1,inactive,
CN(CCOc1ccc(CC2SC(=O)NC2=O)cc1)c1ccccn1 (stereo not given),inactive,
CCC1(C)Cc2c(sc3nnn(CC(=O)Nc4ccc(Cl)cc4)c(=O)c23)CO1 (stereo not given),inactive,
C/C(=N\NC(=S)Nc1ccc(C)cc1)c1cc2ccccc2o1,0.794 µM (active),
O=C(c1ccccc1)N1CCN(C(=O)c2cc3nc(-c4ccccc4)cc(C(F)(F)F)n3n2)CC1,inactive,
COc1ccc(CNC(=O)C(=O)NCC2OCCN2C(=O)c2ccc(OC)cc2)cc1 (stereo not given),inactive,
CCCCN(C)CCCNC(=O)c1cc(-c2cccs2)nc2ccccc12,inactive,
CC(=O)Nc1cccc(NC(=O)CSc2nccn2Cc2ccc(F)cc2)c1,inactive,
O=c1oc(-c2ccco2)nc2sc3c(c12)CCCCC3,inactive,
S=C(Nc1ccc(Cl)cc1Cl)N1CCCC1,inactive,
COc1ccc(CCNC(=O)c2cnc(Cl)c(Cl)c2)cc1,inactive,
Cc1nnc(N/N=C/c2cccs2)[nH]c1=O,inactive,
COc1ccc(NC(=O)CN2C(=O)COc3ccc(S(=O)(=O)N4CCOCC4)cc32)cc1,inactive,
COc1ccc(-n2c(-c3ccc(OC)c(OC)c3)n[nH]c2=S)cc1,inactive,
COc1ccc(-c2[nH]ncc2/C=N/NC(=O)c2cc(Br)ccc2O)c(OC)c1,0.891 µM (active),
CCn1c2ccccc2c2cc(NC(=S)N3CCOCC3)ccc21,22.4 µM (active),
Oc1cccc(C2c3[nH]c4ccccc4c3CCN2Cc2cnn(-c3ccccc3)c2)c1 (stereo not given),inactive,
Cc1ccc(OCCOc2cccc(/C=N/NC(N)=O)c2)cc1,inactive,
Cc1cccc(NC(=O)NC(=S)NC(=O)c2ccccc2)c1,5.01 µM (active),
COc1ccccc1OCCCC(=O)Nc1ccc2c(c1)OCCO2,inactive,
COc1ccc(NC(=O)CN2C(=O)COc3ccc(S(=O)(=O)N4CCOCC4)cc32)c(OC)c1,inactive,
CCSc1nsc(NC(=O)Nc2ccccc2OC)n1,inactive,
CCOC(=O)CCNC(=O)N1CCCC(C(=O)c2ccccc2SC)C1 (stereo not given),inactive,
CCOC(=O)c1ccc(NC(=O)Cn2cnc3cc(C)c(C)cc32)cc1,7.08 µM (active),
Cc1cc(C(=O)Cn2cnc3cc([N+](=O)[O-])ccc3c2=O)c(C)n1CC1CCCO1 (stereo not given),inactive,
CCOc1cc(NC(=O)c2ccccc2C(=O)O)c(OCC)cc1NC(=O)c1ccccc1F,inactive,
COc1ccc(N(C(=O)c2cccnc2)S(=O)(=O)c2ccc(OC)c(OC)c2)cc1,inactive,

SMILES,Potency,"activity, negative = inhibition"
CCNC(=O)CCc1nc(-c2ccc(C(C)(C)C)cc2)no1,2.51 µM (active),
Cc1c(C(=O)NCC(c2ccco2)N2CCCC2)oc2ccc(Cl)cc12 (stereo not given),inactive,
COc1cc(SC)ccc1C(=O)Nc1nc(C)cs1,3.98 µM (active),
Cc1csc(=Nc2ccccc2)n1CCO,inactive,
Cc1ccc2c(cnn2C(=O)CCC(=O)NC2CCCC2)c1,inactive,
COCc1ccc(CN2CCC(Oc3ccc(C(=O)NCc4ccccn4)cc3)CC2)o1,inactive,
C=C(C)CNC(=S)/N=c1\scc(C)n1CC,8.91 µM (active),
Cn1c(=O)c2c(SCC(=O)NCC3CCCO3)nc(CC(C)(C)C)nc2n(C)c1=O (stereo not given),inactive,
O=C(Cc1ccccc1)Nc1ccc(C(=O)Nc2ccccc2C(=O)O)cc1,inactive,
OCCNc1nc2ccccc2n1-c1ncnc2sc3c(c12)CCC3,10 µM (active),
CCc1ccc(NC(=O)CCNS(=O)(=O)c2cccs2)cc1,inactive,
COCCCNC(=S)NNC(=O)C(O)(c1ccccc1)c1ccccc1,inactive,
C/C(=N\N(C)C)c1ccc(OCCOc2ccc([N+](=O)[O-])cc2)cc1,inactive,
COc1ccc(/C=C/C(=O)NC(=S)N2CCCC(C(N)=O)C2)cc1 (stereo not given),inactive,
O=C(NNC(=O)C(O)c1ccccc1)NC1CCCCC1 (stereo not given),inactive,
CN(Cc1ccccc1)C(=O)c1ccc(COc2ccccc2)cc1,inactive,
Cc1cccc(NC(=S)N2CCCC(c3nc4ccccc4[nH]3)C2)c1 (stereo not given),,5.42% [at 10 µM]
CCCc1nc2sc3c(c2c(=O)n1NC(=O)CCCl)CCCC3,inactive,
CCOc1ccc(CN(C)C(=O)c2ccc(=O)[nH]c2)cc1,inactive,
COc1ccccc1CCNC(=O)c1c(C)nn(CC(C)C)c1Cl,inactive,
CCCc1cc(=O)oc2c(C)c(OCC(=O)Nc3ccccn3)ccc12,inactive,
CCOC(=O)C1=C(NC(=S)NC(=O)c2ccccc2)c2ccccc2CC1(C)C,11.2 µM (active),
COc1ccc(CC(=O)NCC(=O)N/N=C/c2cc(Br)ccc2OC)cc1,inactive,
Cc1c(CCC(=O)N[C@@H](CC(C)C)C(=O)O)c(=O)oc2c(C)c3oc4c(c3cc12)CCCC4,inactive,
Cc1cccc(S(=O)(=O)N2CN(CC3CCCO3)c3nc4ccccc4nc32)c1 (stereo not given),inactive,
Cc1cc(C)cc(NC(=S)NCc2ccc(F)cc2)c1,3.98 µM (active),
Cc1cc(C(=O)NC2CC(C)(C)Cc3c2cnn3-c2ccccc2)n[nH]1 (stereo not given),inactive,

SMILES,Potency,"activity, negative = inhibition"
Fc1ccccc1/C=C1\CCCC2=C1Nc1ncnn1C2c1ccccc1F (stereo not given),3.98 µM (active),
CC(=O)NC(=O)c1ccccc1O,inactive,
Cc1ccc(C2=C/C(=C\c3cccnc3)C(=O)O2)cc1,inactive,
Cc1ccc(/C=C2\SC(=S)N(CCC(=O)Nc3ccc(O)cc3)C2=O)cc1,inactive,
CN1CN(C)c2ccc([N+](=O)[O-])c3cccc1c23,inactive,
COc1cc(-n2c(C)nc3cc(C(=O)NCc4ccco4)ccc32)cc(OC)c1OC,inactive,
C=CCN1C(=O)C(Cc2cccc(Cl)c2)S/C1=N/N=C/c1ccco1 (stereo not given),inactive,
Cc1cc(C)c2c(n1)nn1c(-n3ccnc3)cc(C)nc21,15.8 µM (active),
CCn1c(=S)sc2c(=O)n(CC(=O)Nc3cccc(Br)c3)c(C)nc21,inactive,
O=C(c1ccco1)N1CCN(C(=O)c2cc(-c3ccccc3F)no2)CC1,inactive,
Fc1cc(F)c2nc(N3CCOCC3)sc2c1,inactive,
COC(=O)c1cc(-c2cccs2)nc2ccccc12,inactive,
Cc1c(C)c(C)c2[nH]c(=S)[nH]c2c1C,10 µM (active),
CCN1CCN(C2CCCCC2NS(=O)(=O)c2ccc(Cl)cc2)CC1 (stereo not given),inactive,
CCCc1nnc(SCC(=O)Nc2ccc(C(=O)OCC)cc2)o1,inactive,
CC(C)(C)Nc1nc(-c2ccccn2)nc2ccccc12,3.98 µM (active),
CCc1nnc(NC(=O)c2ccc(S(=O)(=O)NC3CCCCC3)cc2)s1,,0.424% [at 0.365 µM]
O=C1C[C@@H](c2ccc3ccccc3c2)N1S(=O)(=O)c1ccccc1[N+](=O)[O-],inactive,
O=C1c2cccc3cc(Br)cc(c23)C(=O)N1Nc1ccccc1,inactive,
Cc1nc2ccccc2c(=O)n1NC(=O)c1ccccc1,inactive,
COc1ccccc1CN1CCN(C(c2ccccc2)c2ccccc2)CC1,inactive,
CCNC(=S)Nc1cccc(Cl)c1C,17.8 µM (active),
CN(CCO)c1ccc(/C=N/Nc2nncc3ccccc23)cc1,11.2 µM (active),
COc1ccc(-c2cc(C(F)(F)F)nc(SCC(=O)Nc3ccc4c(c3)OCO4)n2)cc1OC,inactive,
